The record followed here is PubChem BioAssay (NCATS).

Inconclusive results are not listed. Calls of active or inactive are those of the source. The call rests on the fitted dose curve; in most records, active means well fitted curve in the direction sought with a large enough effect; inconclusive means small, poorly fitted or top-dose-only effect, or another doubt; inactive means no such curve, though single readings can be large; an effect the other way counts as inactive or inconclusive.

A short description of the first test: qHTS of pediatric cancer cell lines to identify multiple opportunities for drug repurposing: Confirmatory screen for BT-37 cells (AID 1347117). Further: potency means the concentration at half of the fitted maximal effect; nearly all actives have a fitted effect of over 55% in size. Conditions: BT-37 pediatric cancer cells, viability; series mostly up to 45.9 µM. The gist of the method: (§1)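 Cells (500-1,000/well) rested 5 h, then received compounds for 48 h; metabolically active cells were measured by CellTiter-Glo luminescence. Final concentrations spanned up to 46 µM (MIPE, 11-point) or 0.59 nM-46 µM (NPC, 8-point) in primary screens, 11-point in follow-ups.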
Turning to `C=CCON=C(C[C@H]1O[C@@H]2O[C@]3(C)CC[C@@H]4[C@H](C)CC[C@@H]([C@H]1C)[C@@]24OO3)[C@H]1O[C@@H]2O[C@]3(C)CC[C@H]4[C@H](C)CC[C@@H]([C@@H]1C)[C@@]24OO3`, the Potency was 147 nM (active).
On the same count and under the same terms, then `CC(=Cc1csc(C)n1)[C@@H]1C[C@H]2O[C@]2(C)CCC[C@H](C)[C@@H](O)[C@@H](C)C(=O)C(C)(C)[C@@H](O)CC(=O)O1`, with 5.2 nM (active); and `CC=C(C)C(=O)N[C@@H](c1ccccc1)[C@@H](O)C(=O)O[C@H]1C[C@@]2(O)[C@@H](OC(=O)c3ccccc3)[C@@H]3[C@]4(OC(C)=O)CO[C@@H]4C[C@H](O)[C@@]3(C)C(=O)[C@H](OC(C)=O)C(=C1C)C2(C)C`, with 52.2 nM (active).

A short description of a further test: qHTS of pediatric cancer cell lines to identify multiple opportunities for drug repurposing: Confirmatory screen for MG 63 (6-TG R) cells (AID 1347119). Further: nearly all actives have a fitted effect of over 55% in size. Further: potency means the concentration at half of the fitted maximal effect. To be noted: MG-63 (6-TG resistant) osteosarcoma viability; series mostly up to 45.9 µM. The gist of the method:
as §1
Background: qHTS replaces the single test concentration by a dilution series.
Regarding `COc1ccc(C(=O)c2c(C)n(CCN3CCOCC3)c3cc(I)ccc23)cc1`, the Potency is 14700 nM (active).
On the same count and under the same terms, in the case of `CC(=Cc1csc(C)n1)[C@@H]1C[C@H]2O[C@]2(C)CCC[C@H](C)[C@@H](O)[C@@H](C)C(=O)C(C)(C)[C@@H](O)CC(=O)O1` it was 3.3 nM (active); in that of `COC1=CC(C)=C[C@@H](C)[C@@H](O)[C@@H](C)CC(C)=CC=C[C@H](OC)[C@H]([C@@H](C)[C@@H](O)[C@H](C)[C@@]2(O)C[C@@H](O)[C@H](C)[C@@H](C(C)C)O2)OC1=O`, “inactive”.
The same measure, in the same setting: then `CC=C(C)C(=O)N[C@@H](c1ccccc1)[C@@H](O)C(=O)O[C@H]1C[C@@]2(O)[C@@H](OC(=O)c3ccccc3)[C@@H]3[C@]4(OC(C)=O)CO[C@@H]4C[C@H](O)[C@@]3(C)C(=O)[C@H](OC(C)=O)C(=C1C)C2(C)C`, with 29.3 nM (active); and `CO[C@H]1CCC(O[C@H]2C[C@H]([C@]3(C)CC[C@]4(C[C@H](O)[C@@H](C)[C@@H]([C@@H](C)C=C(C)C(=O)[C@H](C)C[C@H](C)C(=O)O)O4)O3)O[C@]3(O[C@@H]([C@H]4O[C@@](O)(CO)[C@H](C)C[C@H]4C)C[C@H]3C)[C@H]2C)O[C@H]1C` (stereo partly specified), with 2080 nM (active); and `O=[N+]([O-])c1c(Cl)c(Cl)cc(Cl)c1Cl`, with “inactive”.

Another test is described as follows: qHTS of pediatric cancer cell lines to identify multiple opportunities for drug repurposing: Confirmatory screen for control Hh wild type fibroblast cells (AID 1347121). Further: nearly all actives have a fitted effect of over 70% in size. Conditions: viability qHTS; series mostly up to 45.9 µM. The gist of the method: as §1
With `COc1ccc(C(=O)c2c(C)n(CCN3CCOCC3)c3cc(I)ccc23)cc1`, the Potency result was “inactive”.
Still for that read-out and setting: in the case of `COC1=CC(C)=C[C@@H](C)[C@@H](O)[C@@H](C)CC(C)=CC=C[C@H](OC)[C@H]([C@@H](C)[C@@H](O)[C@H](C)[C@@]2(O)C[C@@H](O)[C@H](C)[C@@H](C(C)C)O2)OC1=O` it was “inactive”; in that of `CC=C(C)C(=O)N[C@@H](c1ccccc1)[C@@H](O)C(=O)O[C@H]1C[C@@]2(O)[C@@H](OC(=O)c3ccccc3)[C@@H]3[C@]4(OC(C)=O)CO[C@@H]4C[C@H](O)[C@@]3(C)C(=O)[C@H](OC(C)=O)C(=C1C)C2(C)C`, “inactive”.
Still for that read-out and setting: in the case of `S=C(SSC(=S)N1CCCCC1)N1CCCCC1` it was “inactive”; in that of `O=[N+]([O-])c1c(Cl)c(Cl)cc(Cl)c1Cl`, “inactive”.

Another test in a line: qHTS of pediatric cancer cell lines to identify multiple opportunities for drug repurposing: Confirmatory screen for U-2 OS cells (AID 1347122). Further: nearly all actives have a fitted effect of over 65% in size. Further: potency means the concentration at half of the fitted maximal effect. Conditions: U-2 OS osteosarcoma cell viability; series mostly up to 45.9 µM. A digest of the protocol: as §1
Regarding `COc1ccc(C(=O)c2c(C)n(CCN3CCOCC3)c3cc(I)ccc23)cc1`, the Potency was 16500 nM (active).
Turning to `CC(=Cc1csc(C)n1)[C@@H]1C[C@H]2O[C@]2(C)CCC[C@H](C)[C@@H](O)[C@@H](C)C(=O)C(C)(C)[C@@H](O)CC(=O)O1`, the Potency was 26.1 nM (active).
As for `COC1=CC(C)=C[C@@H](C)[C@@H](O)[C@@H](C)CC(C)=CC=C[C@H](OC)[C@H]([C@@H](C)[C@@H](O)[C@H](C)[C@@]2(O)C[C@@H](O)[C@H](C)[C@@H](C(C)C)O2)OC1=O`, the Potency result is “inactive”.
Same read-out and setting: in the case of `CO[C@H]1CCC(O[C@H]2C[C@H]([C@]3(C)CC[C@]4(C[C@H](O)[C@@H](C)[C@@H]([C@@H](C)C=C(C)C(=O)[C@H](C)C[C@H](C)C(=O)O)O4)O3)O[C@]3(O[C@@H]([C@H]4O[C@@](O)(CO)[C@H](C)C[C@H]4C)C[C@H]3C)[C@H]2C)O[C@H]1C` (stereo partly specified) it was 5220 nM (active).
Same read-out and setting: in the case of `O=[N+]([O-])c1c(Cl)c(Cl)cc(Cl)c1Cl` it was “inactive”.

A short description of another test: qHTS of pediatric cancer cell lines to identify multiple opportunities for drug repurposing: Confirmatory screen for Rh41 cells (AID 1347123).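 Further: 48 h compound exposure; nearly all actives have a fitted effect of over 60% in size.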 Further: potency means the concentration at half of the fitted maximal effect. Conditions: Rh41 rhabdomyosarcoma cells, viability/cytotoxicity qHTS; series mostly up to 45.9 µM. The gist of the method: as §1
As for `COc1ccc(C(=O)c2c(C)n(CCN3CCOCC3)c3cc(I)ccc23)cc1`, the Potency is 9270 nM (active).
As for `C=CCON=C(C[C@H]1O[C@@H]2O[C@]3(C)CC[C@@H]4[C@H](C)CC[C@@H]([C@H]1C)[C@@]24OO3)[C@H]1O[C@@H]2O[C@]3(C)CC[C@H]4[C@H](C)CC[C@@H]([C@@H]1C)[C@@]24OO3`, the Potency is 52.2 nM (active).
Still for that read-out and setting: then `CC(=Cc1csc(C)n1)[C@@H]1C[C@H]2O[C@]2(C)CCC[C@H](C)[C@@H](O)[C@@H](C)C(=O)C(C)(C)[C@@H](O)CC(=O)O1`, with 10.4 nM (active).
On the same count and under the same terms, in the case of `COC1=CC(C)=C[C@@H](C)[C@@H](O)[C@@H](C)CC(C)=CC=C[C@H](OC)[C@H]([C@@H](C)[C@@H](O)[C@H](C)[C@@]2(O)C[C@@H](O)[C@H](C)[C@@H](C(C)C)O2)OC1=O` it was “inactive”.
Same read-out and setting: then `S=C(SSC(=S)N1CCCCC1)N1CCCCC1`, with 329 nM (active).
Take `CO[C@H]1CCC(O[C@H]2C[C@H]([C@]3(C)CC[C@]4(C[C@H](O)[C@@H](C)[C@@H]([C@@H](C)C=C(C)C(=O)[C@H](C)C[C@H](C)C(=O)O)O4)O3)O[C@]3(O[C@@H]([C@H]4O[C@@](O)(CO)[C@H](C)C[C@H]4C)C[C@H]3C)[C@H]2C)O[C@H]1C` (stereo partly specified): the Potency is 1470 nM (active).
The same measure, in the same setting: in the case of `O=[N+]([O-])c1c(Cl)c(Cl)cc(Cl)c1Cl` it was “inactive”.
